Our source for the cell viability values is the supplement of paper PMC10981050.

Structures are written as SMILES. “And” between values parts separate entries of the source, which are not always exact repeats. Equal values may be shown once. Where a name gives a salt, the structure may show the parent alone.

Holding throughout (assay): cell viability relative to vehicle control; higher = less cytotoxic
Common to all, as to settings: 10 µM

One experiment deals with K562. The essentials:
(§1)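 Screening covered the Selleck bioactive, kinase and epigenetic probe libraries, less identity-inconsistent compounds, on CRISPR-edited mutant clones and isogenic wild-type clones of four leukaemia lines. Cells, at 2000 per well in 50 µL medium, received a single 10 µM acoustically dispensed dose. After 48 h the supernatant was removed and CellTiter-Glo luminescence was read. Viability was analysed in Genedata Screener as percent of the on-plate vehicle control.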

The subject of the next experiment is MARIMO. The method in brief:
as §1

Another experiment relates to MOLM14. The essentials: as §1
The test system of the next experiment is OCI-AML2. The essentials: as §1

With `CC1CNc2c(cccc2S(=O)(=O)N[C@@H](CCCNC(=N)N)C(=O)N2CC[C@@H](C)C[C@@H]2C(=O)O)C1` (some centres not stated) [Argatroban], the cell viability with K562 (SRSF2 genotype: SRSF2 P95H/wt) is 107% and 105%; with K562 (SRSF2 genotype: SRSF2 wt/wt), 94%; in the experiment on MARIMO (SRSF2 genotype: SRSF2 P95H/wt), 100%; in the experiment on MARIMO (SRSF2 genotype: SRSF2 wt/wt), 108%; in the experiment on MOLM14 (SRSF2 genotype: SRSF2 P95H/wt) it was 103%; in the experiment with MOLM14 (SRSF2 genotype: SRSF2 wt/wt), 101%. Besides, the results for the cell viability with OCI-AML2 (SRSF2 genotype: P95H/wt) and with OCI-AML2 (SRSF2 genotype: wt/wt) were 91.7% and 107%, respectively.
With `CCCCCCCCCCC[C@@H](C[C@@H]1OC(=O)[C@H]1CCCCCC)OC(=O)[C@H](CC(C)C)NC=O` [Orlistat (Alli, Xenical)], the cell viability is 75.8% and 85.2% in the experiment with K562 (SRSF2 genotype: SRSF2 P95H/wt); 76.8% in the experiment with K562 (SRSF2 genotype: SRSF2 wt/wt); 41.8% in the experiment on MARIMO (SRSF2 genotype: SRSF2 P95H/wt); 64.9% in the experiment with MARIMO (SRSF2 genotype: SRSF2 wt/wt); 75.3% in the experiment with MOLM14 (SRSF2 genotype: SRSF2 P95H/wt); 73.4% with MOLM14 (SRSF2 genotype: SRSF2 wt/wt). For the same compound, the cell viability with OCI-AML2 (SRSF2 genotype: P95H/wt) came to 49.6%; with OCI-AML2 (SRSF2 genotype: wt/wt) it was 86.8%.
`Cc1cc(-c2ccc(CC(=O)Nc3ccc(-c4cccnc4)cc3)cc2)ccn1`: the cell viability with K562 (SRSF2 genotype: SRSF2 P95H/wt) is 77% and 83%; in the experiment with K562 (SRSF2 genotype: SRSF2 wt/wt), 86.9%; with MARIMO (SRSF2 genotype: SRSF2 P95H/wt) it was 81.5%; with MARIMO (SRSF2 genotype: SRSF2 wt/wt), 86.3%; with MOLM14 (SRSF2 genotype: SRSF2 P95H/wt), 103%; in the experiment on MOLM14 (SRSF2 genotype: SRSF2 wt/wt), 102%. Moreover, the values for the cell viability in the experiment on OCI-AML2 (SRSF2 genotype: P95H/wt) and in the experiment on OCI-AML2 (SRSF2 genotype: wt/wt) were 74% and 78.9%, respectively.
On to `Cc1coc2c1C(=O)C(=O)c1c-2ccc2c(C)cccc12` [Tanshinone I], for which the cell viability in the experiment with K562 (SRSF2 genotype: SRSF2 P95H/wt) is 66.7% and 48.1%; in the experiment with K562 (SRSF2 genotype: SRSF2 wt/wt) it was 41.4%; with MARIMO (SRSF2 genotype: SRSF2 P95H/wt) it was 70.6%; in the experiment with MARIMO (SRSF2 genotype: SRSF2 wt/wt) it was 63.4%; in the experiment on MOLM14 (SRSF2 genotype: SRSF2 P95H/wt), 76.1%; in the experiment with MOLM14 (SRSF2 genotype: SRSF2 wt/wt) it was 48.3%. Further, the cell viability in the experiment with OCI-AML2 (SRSF2 genotype: P95H/wt) came to 57.5%; in the experiment on OCI-AML2 (SRSF2 genotype: wt/wt), 60%.
As to `CC(=O)Cc1cc(=O)c2c(C)cc(O)c([C@@H]3O[C@H](CO)[C@@H](O)[C@H](O)[C@H]3O)c2o1` [Aloesin], the cell viability with K562 (SRSF2 genotype: SRSF2 P95H/wt) was 101% and 97.6%; in the experiment with K562 (SRSF2 genotype: SRSF2 wt/wt), 102%; in the experiment with MARIMO (SRSF2 genotype: SRSF2 P95H/wt), 102%; in the experiment on MARIMO (SRSF2 genotype: SRSF2 wt/wt), 104%; in the experiment on MOLM14 (SRSF2 genotype: SRSF2 P95H/wt) it was 109%; in the experiment with MOLM14 (SRSF2 genotype: SRSF2 wt/wt), 101%. The cell viability in the experiment with OCI-AML2 (SRSF2 genotype: P95H/wt) and in the experiment with OCI-AML2 (SRSF2 genotype: wt/wt) was 105% in each case.
With `NCCCC[C@@H]1NC(=O)[C@@H](Cc2ccccc2)NC(=O)[C@H](CC(=O)O)NC(=O)CNC(=O)[C@H](CCCN=C(N)N)NC1=O` [Cyclo (-RGDfK)], the cell viability in the experiment on K562 (SRSF2 genotype: SRSF2 P95H/wt) was 98.8% and 104%; in the experiment with K562 (SRSF2 genotype: SRSF2 wt/wt), 103%; with MARIMO (SRSF2 genotype: SRSF2 P95H/wt), 98.6%; in the experiment with MARIMO (SRSF2 genotype: SRSF2 wt/wt), 103%; with MOLM14 (SRSF2 genotype: SRSF2 P95H/wt) it was 98.5%; in the experiment with MOLM14 (SRSF2 genotype: SRSF2 wt/wt) it was 101%. The cell viability was 108% with OCI-AML2 (SRSF2 genotype: P95H/wt) and 118% with OCI-AML2 (SRSF2 genotype: wt/wt).
Consider `O=C(O)[C@H]1O[C@@H](Oc2cc3oc(-c4ccccc4)cc(=O)c3c(O)c2O)[C@H](O)[C@@H](O)[C@@H]1O` [Baicalin], for which the cell viability in the experiment on K562 (SRSF2 genotype: SRSF2 P95H/wt) is 98.7% and 105%; in the experiment with K562 (SRSF2 genotype: SRSF2 wt/wt) it was 109%; with MARIMO (SRSF2 genotype: SRSF2 P95H/wt), 101%; in the experiment with MARIMO (SRSF2 genotype: SRSF2 wt/wt) it was 97.8%; with MOLM14 (SRSF2 genotype: SRSF2 P95H/wt), 98.7%; in the experiment on MOLM14 (SRSF2 genotype: SRSF2 wt/wt) it was 107%. Further, the cell viability with OCI-AML2 (SRSF2 genotype: P95H/wt) worked out at 99.9%; in the experiment with OCI-AML2 (SRSF2 genotype: wt/wt) it was 95.3%.
As to `CCCCOc1ccc(C(=O)CCN2CCCCC2)cc1` [Dyclonine hydrochloride], the cell viability is 80.7% and 80.8% in the experiment on K562 (SRSF2 genotype: SRSF2 P95H/wt); 80.6% with K562 (SRSF2 genotype: SRSF2 wt/wt); 77.8% in the experiment on MARIMO (SRSF2 genotype: SRSF2 P95H/wt); 68.7% in the experiment on MARIMO (SRSF2 genotype: SRSF2 wt/wt); 49.2% in the experiment on MOLM14 (SRSF2 genotype: SRSF2 P95H/wt); 76.4% in the experiment on MOLM14 (SRSF2 genotype: SRSF2 wt/wt). Further, the cell viability with OCI-AML2 (SRSF2 genotype: P95H/wt) is 64.5%; in the experiment on OCI-AML2 (SRSF2 genotype: wt/wt), 64.2%.
As for `CC1(C)S[C@@H]2[C@H](NC(=O)[C@H](N)c3ccccc3)C(=O)N2[C@H]1C(=O)OCOC(=O)[C@@H]1N2C(=O)C[C@H]2S(=O)(=O)C1(C)C` [Sultamicillin], the cell viability with K562 (SRSF2 genotype: SRSF2 P95H/wt) was 100% and 98.8%; with K562 (SRSF2 genotype: SRSF2 wt/wt), 106%; in the experiment on MARIMO (SRSF2 genotype: SRSF2 P95H/wt), 93.1%; in the experiment with MARIMO (SRSF2 genotype: SRSF2 wt/wt), 101%; in the experiment on MOLM14 (SRSF2 genotype: SRSF2 P95H/wt) it was 97.2%; in the experiment on MOLM14 (SRSF2 genotype: SRSF2 wt/wt), 102%. The cell viability in the experiment on OCI-AML2 (SRSF2 genotype: P95H/wt) was 103%; in the experiment with OCI-AML2 (SRSF2 genotype: wt/wt), 116%.
